Test results reported in PubChem BioAssay AID504692 (The Scripps Research Institute Molecular Screening Center, 2011).
Screen size: about 340,000 compounds; about 2,000 (0.59%) were called active. The list comes from a sample in which actives are over-represented; it also holds similar structures and randomly drawn compounds. Unmarked numbers belong to inactive results. Cut-off read from the data, not from the text of the source: active = activation mostly above about 9.5% (no sharp cut-off); inactive = mostly below about 7.6%.

Biological target: 5-hydroxytryptamine receptor 5A (Homo sapiens) (UniProt P47898)
Sequence (P47898 whole entry, looked up): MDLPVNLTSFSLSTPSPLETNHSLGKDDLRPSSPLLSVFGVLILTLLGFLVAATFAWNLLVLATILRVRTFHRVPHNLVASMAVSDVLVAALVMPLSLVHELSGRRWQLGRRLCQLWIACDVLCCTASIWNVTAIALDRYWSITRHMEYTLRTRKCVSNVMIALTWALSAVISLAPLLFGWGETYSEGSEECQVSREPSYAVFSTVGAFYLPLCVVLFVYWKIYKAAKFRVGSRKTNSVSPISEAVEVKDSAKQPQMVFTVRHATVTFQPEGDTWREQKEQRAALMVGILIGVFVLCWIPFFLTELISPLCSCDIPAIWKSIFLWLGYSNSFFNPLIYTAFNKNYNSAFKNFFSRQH
Assay: HTR5A agonists in luminescence cell assay, primary screen, counter-screen for OPRM1-OPRD1 heterodimer agonist project, full-deck HTS (AID 504692);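 note: 0% = cells with vehicle only and 100% = reference agonist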
Settings: cell-based, at 9.3 µM, hits give high values

First: Cc1cc(C)c(S(=O)(=O)N(C)CC(=O)NCC2CCCO2)c(C)c1 (stereo unspecified)
Second: Cc1cc(C(C)(C)C)oc1C(=O)N(CC(=O)NC1CCCC1)Cc1ccc(Cl)cc1
The activation of the first is higher: 8.59% for the first, 2.84% for the second.

Going from `COc1ccc(CN2CCN(C(=O)CCC(=O)Nc3nnc(C(C)C)s3)CC2)cc1F` to `COc1ccc(NC(=O)CSc2nnc(-c3ccccc3F)n2C2CC2)cc1S(N)(=O)=O`, the activation falls from 2.2% to -5.29%.

First: CC(C)OC(=O)c1sc2nc3c(cc2c1N)C(=O)CCC3
Second: CCc1ccc(OCC(=O)OC(C)C(=O)NC2CC2)cc1 (stereo unspecified)
The activation of the first is higher: 5.9% for the first, 1.16% for the second.

First: Cc1ccc2nc(N(CCN(C)C)C(=O)C3=COCCO3)sc2c1
Second: Cc1ccc2sc(N(CCN(C)C)C(=O)/C=C/c3cccs3)nc2c1C
The activation of the first is lower: -2.68% for the first, 6.97% for the second.

Going from `O=C(CSc1nnc(-c2ccc([N+](=O)[O-])cc2)o1)Nc1ccccn1` to `Cn1c(CCC(=O)Nc2ccccc2F)nnc1SCC(=O)Nc1ccccc1Cl`, the activation falls from 0.96% to -0.17%.

Going from `CC(C)CNS(=O)(=O)c1ccc(CCC(=O)NCc2ccc(Cl)cc2)cc1` to `Cc1ccc(S(=O)(=O)NCCC(=O)NCc2ccc(Cl)cc2)cc1C`, the activation falls from 0.62% to -0.86%.

Going from `CCOc1ccc(S(=O)(=O)NCCCn2ccnc2)cc1NC(C)=O` to `COc1ccc(C)cc1S(=O)(=O)NCCc1ccccc1`, the activation falls from 2.78% to 1.84%.

Going from `NC(=O)C1(C(N)=O)OC1c1ccc(Cl)cc1Cl` (stereo unspecified) to `COc1ccc(CCn2ccc(O)c(Cc3ccc(Cl)cc3Cl)c2=O)cc1OC`, the activation falls from 3.12% to -0.18%.

Going from `O=C(COC(=O)c1n[nH]c2ccccc12)Nc1ccccc1Br` to `CCOc1ncccc1C(=O)OCC(=O)N1c2ccccc2CC1C` (stereo unspecified), the activation rises from -1.79% to -1.04%.

Going from `COc1ccc(C/C(N)=N/OC(=O)c2ccco2)cc1OC` to `CCOC(=O)c1[nH]c(C)c(C(=O)OCC(=O)N2c3ccccc3CC2C)c1C` (stereo unspecified), the activation falls from 1.65% to -1.22%.

`Cc1cc(C)cc(C(=O)N(CCc2ccccc2)C2=CC3CCC(C2)N3C)c1` (stereo unspecified) was tested, and the activation was 7.8%.

`Cc1cc(C)c2nc(N(CCN(C)C)C(=O)/C=C/c3cccs3)sc2c1` was tested, and the activation was 11.5% (active).
For `CSc1ccc(S(=O)(=O)NCc2ccc(Cl)cc2)cc1`, the activation was 10.3% (active).
For `COc1ccc(C(=O)O/N=C(\N)Cc2ccc(Cl)cc2Cl)cc1OC`, the activation was 27.1% (active).
`CCn1nc(C(=O)OCC(=O)N2c3ccccc3CC2C)c2ccccc2c1=O` (stereo unspecified) was tested, and the activation was 36.7% (active).
In the case of `CCCN(CCc1ccccc1)C1CCc2c(O)cccc2C1` (stereo unspecified), the activation is reported as 24.5% (active).
